The record followed here is PubChem BioAssay (NCATS).

Results filed as inconclusive are left out. Entries that show only a call come without a potency. The source made the active and inactive calls. Calls follow the shape of the dose curve; as a rule, active = well fitted inhibition curve with a large enough effect; inconclusive = small, poorly fitted or top-dose-only effect; inactive = flat fitted curve, though single readings scatter.

The experiment concerns the target Aldehyde dehydrogenase, mitochondrial (Homo sapiens) (UniProt P05091). Description: qHTS for Inhibitors of the Aldehyde Dehydrogenase Family (ALDH2) Primary screen (AID 2061308). Also: nearly all actives have a fitted effect of over 55% in size. Conditions: ALDH2 enzyme inhibition qHTS, 1536-well; series mostly up to 56 µM. For orientation: Quantitative high-throughput screening tests each substance at several concentrations.
Consider `O=C(O[C@H]1[C@@H]2C[C@@H]3OC[C@](O)([C@@H]1Cl)[C@H]2C(O[C@@H]1O[C@H](CO)[C@@H](O)[C@H](O)[C@H]1O)O3)c1ccc(O)c(O)c1` (stereo partly specified), for which the Potency result is “inactive”.
With `O=C(O)/C=C/c1cc2c(cc1O[C@@H]1O[C@H](CO)[C@@H](O)[C@H](O)[C@H]1O)OCO2`, the Potency result was “inactive”.
As for `CC1(C)OC(=O)CC(O)C2(C)C1CC(=O)C1(C)C2C(O)CC2(C)C(c3ccoc3)OC(=O)C3OC321` (stereo unspecified), the Potency entry is “inactive”.
In the case of `C=C1CC[C@@H]2[C@](C)(CO[C@@H]3O[C@H](CO)[C@@H](O)[C@H](O)[C@H]3O)CCC[C@@]2(C)[C@@H]1CCC1=CCOC1=O` it was “inactive”; in that of `CC1=C(CCC(C)O[C@@H]2O[C@H](CO)[C@@H](O)[C@H](O)[C@H]2O)C(C)(C)CCC1=O` (stereo partly specified), “inactive”.
To `COC(=O)C1=COC(O[C@@H]2O[C@H](CO)[C@@H](O)[C@H](O)[C@H]2O)/C(=C\COC(=O)/C=C/c2ccccc2)C1CC(=O)OCCc1ccc(O)cc1` (stereo partly specified) belongs “inactive”; to `COc1cc(C(CO)C(OC2OC(CO)C(O)C(O)C2O)c2ccc(O)c(OC)c2)ccc1O` (stereo unspecified), “inactive”; to `COc1cc(N2CCOCC2)ccc1Nc1ncc(F)c(Nc2ccccc2NS(C)(=O)=O)n1`, “inactive”.
For the molecule `Nc1nc2c(cnn2CCCc2ccc(O)cc2)c2nc(-c3ccco3)nn12`, the Potency result is “inactive”.
In the case of `C=C1C(=O)OC[C@@H]1C/C=C(\C)CC1CC(C)C(=O)O1` (stereo partly specified) it was “inactive”; in that of `C/C=C1/[C@H](O[C@@H]2O[C@H](CO)[C@@H](O)[C@H](O)[C@H]2O)OC=C(C(=O)OC)[C@H]1CC(=O)OCCc1ccc(OC(=O)C[C@@H]2C(C(=O)OC)=CO[C@@H](O[C@@H]3O[C@H](CO)[C@@H](O)[C@H](O)[C@H]3O)/C2=C/C)cc1`, “inactive”.
